Test results as given in PubChem BioAssay.

Experiment: probe aLefty1 binding on compound microarray – biochemical, small-molecule microarray, 635/667 nm fluorescence, primary screen (AID 1153);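 note: score merges spot fluorescence with signal-to-noise ratio from the scanned slide images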
Conditions: higher = more signal
With `COc1cc(CO)cc(I)c1O[C@H]1C=C(C(=O)NCCO)C[C@@H](N(CC2CCCCC2)C(=O)c2cc3ccccc3oc2=O)[C@@H]1O` the composite z-score was -0.0969. Work on `C=C(CCCC)/C(=C/C[C@@H](OC(=O)c1ccncc1)c1cccc(OCCO)c1)c1cc(C(=O)OC)ccc1OC` yielded a composite z-score of 0.0371. `C=CCC(OC(C)=O)[C@@H]1[C@@H](N(Cc2ccc(-c3ccccc3)cc2)C(=O)c2ccc(-c3ccccc3)cc2)c2cc(OCCCO)ccc2N1C(=O)Cc1ccc(OC)cc1` (stereo partly specified) gave a composite z-score of 0.149. `CC(=O)NCCCC[C@@H]1NC(=O)[C@H]2C[C@@H](C(=O)NCCCCCCN(C)C)[C@@H](c3ccc(O)cc3)N2C1=O` gave a composite z-score of 0.538. Compound `Cc1ccc(S[C@]2(C(=O)NC(C)C)CC(=O)N(C3Cc4ccccc4C3)[C@@H]2c2ccc(CO)cc2)cc1` has a composite z-score of -0.357. In the case of `Cc1ccc(N2C(=O)c3ccccc3[C@](C)(C(=O)NCC(C)C)[C@@H]2c2ccc(CO)cc2)nc1`, the composite z-score is reported as -0.147. Compound `[N-]=[N+]=NCc1ccccc1C[C@]1(C(=O)N2CCCCC2)N=C(c2ccc(OCCCO)cc2)O[C@H]1c1ccccc1CN=[N+]=[N-]` has a composite z-score of 0.42. Compound `C=C(CCCC)/C(=C/C[C@H](OC(=O)c1ccncc1)c1cccc(OCCO)c1)c1cc(C(=O)OC)ccc1OC` has a composite z-score of 0.0406. For `O=C(CS)NCCCCCCNC(=O)[C@@H]1C[C@@H]2C(=O)N[C@@H](Cc3ccccc3)C(=O)N2[C@@H]1c1ccc(O)cc1`, the composite z-score was 0.0273. `C=C(CCCC)C(=O)CC[C@@H](OC(=O)c1cccnc1)c1cccc(OCCO)c1` showed a composite z-score of -0.0954. `COc1ccc([C@H]2C[C@H]3C(Br)=C[C@]2(OC)C(=O)[C@]32CO2)cc1` gave a composite z-score of -0.0536. In the case of `C=C(C(=O)CC[C@H](OC(=O)c1ccccc1-c1ccccc1C(=O)O)c1ccc(CO)o1)C(C)C`, the composite z-score is reported as 0.0026. Work on `C#CCCCON=C1C[C@@H](O)[C@@H](O)[C@@H]2[C@@H]3C(=O)N(Cc4ccc5c(c4)OCO5)C(=O)[C@@H]3CC[C@H]12` yielded a composite z-score of -0.161. Compound `COC(=O)c1ccc(C#CC(NP(=O)(c2ccccc2)c2ccccc2)c2ccccc2)cc1` (stereo unspecified) has a composite z-score of 0.0312. `CCOC(=O)C1=CC[C@@H](c2ccc(-c3ccc(OCc4ccccc4)cc3)c(OC)c2)N(S(=O)(=O)c2ccc(C)cc2)[C@H]1c1ccccc1` showed a composite z-score of 0.404. Compound `CC(c1ccccc1)C(O)C1C=CC2C(=O)N(C)C(=O)C2N1N(c1ccccc1)c1ccccc1` (stereo unspecified) has a composite z-score of 0.391. In the case of `C=C[C@H](OC)[C@@H](OC(=O)Nc1ccc(SC)cc1)c1ccc(O)c(F)c1`, the composite z-score is reported as 0.0043. `C=C(CCCC)C(=O)CC[C@@H](OC(C)=O)c1ccccc1OCCO` gave a composite z-score of -0.145. Compound `CC(=O)NCCCC[C@@H]1NC(=O)[C@H]2C[C@@H](C(=O)NCCCCCCN(C)C)[C@@H](c3cccc(OCCO)c3)N2C1=O` has a composite z-score of 0.257. Compound `CCCC=C(CCC)[C@@H](NS(=O)(=O)c1cccc(C(F)(F)F)c1)c1ccc(C(=O)OC)cc1` has a composite z-score of 1.6. For `O=C(NCc1ccccc1)[C@@]1(Cc2ccccc2)COC(c2ccc(OCCCO)cc2)=N1`, the composite z-score was 0.205. In the case of `[N-]=[N+]=NCc1ccccc1[C@H]1OC(c2ccc(OCCCO)cc2)=N[C@@]1(Cc1ccccc1N=[N+]=[N-])C(=O)NCc1ccccc1`, the composite z-score is reported as 0.195. Work on `NC(=O)NCC#Cc1ccc2c(c1)[C@]1(C(=O)N2)[C@H](C(=O)N2CCCCCCC2)[C@H]2C(=O)O[C@H](c3ccccc3)[C@H](c3ccccc3)N2[C@@H]1c1ccccc1OCCO` yielded a composite z-score of 2.79. Compound `C#CCNC(/C=C/c1ccccc1)CO` (stereo unspecified) has a composite z-score of -0.252. For `O=C1C2C=CC(C(O)C(c3ccccc3)c3ccccc3)N(Nc3ccc([N+](=O)[O-])cc3)C2C(=O)N1c1ccccc1` (stereo unspecified), the composite z-score was 0.442. In the case of `C=C(CCCC)/C(=C/C[C@@H](OC(=O)c1ccncc1)c1ccc(CO)o1)c1cnc2ccccc2c1`, the composite z-score is reported as 0.569. `CCc1cccc(NC(=O)O[C@H]2[C@H](OC(=O)Nc3ccccc3)[C@@H](OC(=O)Nc3ccccc3)[C@@H](OC)O[C@@H]2CO)c1` showed a composite z-score of 0.424. `C=CC[C@]1(C(=O)N2CCCCC2)N=C(c2ccc(OCCCO)cc2)O[C@H]1c1ccccc1N=[N+]=[N-]` gave a composite z-score of 0.707. Compound `C#C[C@H](O[Si](C#Cc1ccccc1)(C(C)C)C(C)C)c1ccccc1` has a composite z-score of 0.22. In the case of `CCOC(=O)C1=CC[C@@H](c2ccccc2)N(S(=O)(=O)c2ccc(C)cc2)[C@H]1C`, the composite z-score is reported as 0.0668. For `O=C(N1CCCCC1)[C@@]1(CCS(=O)(=O)c2ccccc2)N=C(c2ccc(OCCCO)cc2)O[C@H]1c1ccccc1`, the composite z-score was 0.347. For `CC(C)(C)OC(=O)CC[C@]1(C(=O)N2CCCCC2)N=C(c2ccc(OCCCO)cc2)O[C@H]1c1ccccc1`, the composite z-score was -0.294. With `N#Cc1ccc(NN2C(C(O)CCc3ccccc3)C=CC3C(=O)N(c4ccccc4)C(=O)C32)cc1` (stereo unspecified) the composite z-score was 0.272. `Cc1ccc(S[C@]2(C(=O)NC3CC3)CC(=O)N(Cc3cc(C(F)(F)F)cc(C(F)(F)F)c3)[C@@H]2c2ccc(CO)cc2)cc1` gave a composite z-score of -0.0186. `C#CCCCON=C1C[C@@H](O)[C@@H](O)[C@@H]2[C@@H]3C(=O)N(Cc4ccc5c(c4)OCO5)C(=O)[C@@H]3CC[C@@H]12` showed a composite z-score of 0.137. `Cc1ccc(S(=O)(=O)N2[C@@H](c3ccccc3)C(C(=O)O)=CC[C@H]2c2ccccc2)cc1` showed a composite z-score of -0.0501.
